High-throughput results from PubChem.
An excerpt weighted towards active compounds, which were near 2.6% of everything screened.
Peg3 promoter: inhibitors of Peg3 promoter; 360,000 tested, 1.7% active; HeLa PEG-Prom luciferase reporter, luminescence, overnight; inhibition, % at 20 µM;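 active = inhibition of at least 50% at 20 µM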
HIF-2a inh: HIF-2a inhibition; 360,000 tested, 0.72% active; AID 624352; 786-0 RCC cells HIF-2a reporter, luciferase luminescence, overnight; inhibition, % at 18.8 µM;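 active = inhibition of the luminescence signal of 40% or more relative to plate controls, in a single-dose primary screen at 18.75 µM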
CF NFkB block: blocks PAF-induced NF-kB reporter in cystic fibrosis cells. KKLEB NF-kB-GFP reporter, GFP fluorescence overnight. inhibition, % at 5 µM. 360,000 tested, 0.86% active. AID 588850;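 active = at least 50% inhibition at 5 µM, scaled per plate between neutral and stimulator controls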;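 note: PAF is a Pseudomonas aeruginosa culture filtrate used as stimulus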
Shn3 3UTR inh: reduces Shn3 3'UTR luciferase signal in osteoblasts | Clone20 osteoblast Shn3 3'UTR firefly luciferase, 24 h | 360,000 tested, 0.52% active | AID 588674 | inhibition, % at 12.5 µM;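 active = mean inhibition of at least 75% with every replicate also reaching 75%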
KKLEB cytotox: reduces viability of KKLEB cystic fibrosis airway cells | KKLEB CF airway cells viability, ATPlite luminescence, overnight; stronger effect = lower value; cells stimulated with P. aeruginosa culture filtrate | activity change (cytotoxicity), % at 5 µM | 360,000 tested, 0.36% active | AID 602141;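 active = corrected activity change at or below -50% at 5 µM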
Mdm2 MdmX conf: Mdm2/MdmX (human) interaction inhibition, confirmed; shares compounds with HIF-2a inh; SaOS-2 split-luciferase Mdm2/MdmX complementation, luminescence; inhibition, % at 8 µM; 740 tested, 99% active;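 active = mean inhibition of the luminescence signal across two replicates at or above 26 percent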
Target sequence (O15151 whole entry, looked up): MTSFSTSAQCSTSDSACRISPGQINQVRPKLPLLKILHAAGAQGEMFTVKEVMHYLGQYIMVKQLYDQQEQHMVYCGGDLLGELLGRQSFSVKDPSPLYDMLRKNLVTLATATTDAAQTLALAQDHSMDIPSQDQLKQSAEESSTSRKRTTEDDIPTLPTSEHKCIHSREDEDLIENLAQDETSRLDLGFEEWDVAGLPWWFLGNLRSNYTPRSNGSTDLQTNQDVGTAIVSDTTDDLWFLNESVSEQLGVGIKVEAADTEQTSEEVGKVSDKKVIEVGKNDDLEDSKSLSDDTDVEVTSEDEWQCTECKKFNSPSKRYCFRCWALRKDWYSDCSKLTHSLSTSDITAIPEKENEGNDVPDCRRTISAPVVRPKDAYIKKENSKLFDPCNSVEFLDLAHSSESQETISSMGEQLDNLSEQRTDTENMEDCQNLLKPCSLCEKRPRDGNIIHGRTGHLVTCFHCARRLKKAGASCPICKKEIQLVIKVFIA
Target sequence (Q00987 whole entry, looked up): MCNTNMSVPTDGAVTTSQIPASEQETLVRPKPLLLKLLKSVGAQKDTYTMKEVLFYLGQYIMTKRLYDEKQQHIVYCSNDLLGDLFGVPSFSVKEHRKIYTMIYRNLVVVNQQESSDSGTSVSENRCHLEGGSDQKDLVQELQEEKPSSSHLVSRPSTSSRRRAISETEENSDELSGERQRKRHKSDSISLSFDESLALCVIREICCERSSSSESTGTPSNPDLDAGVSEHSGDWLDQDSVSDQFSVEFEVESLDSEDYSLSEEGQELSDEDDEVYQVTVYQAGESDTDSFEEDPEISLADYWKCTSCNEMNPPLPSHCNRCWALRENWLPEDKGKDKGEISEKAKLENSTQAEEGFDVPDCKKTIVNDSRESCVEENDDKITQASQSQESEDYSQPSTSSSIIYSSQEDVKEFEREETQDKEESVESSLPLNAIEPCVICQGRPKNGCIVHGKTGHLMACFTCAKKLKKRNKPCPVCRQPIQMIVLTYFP
HIF-2a inh conf: confirmation of HIF-2a inhibitors. shares compounds with HIF-2a inh. 786-0 RCC cells, HIF-2a luciferase reporter luminescence, overnight. inhibition, % at 18.8 µM. 1,800 tested, 56% active. AID 651580;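 active = mean inhibition across four replicates of at least 40 percent at the single tested concentration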
HIF-1a counter: inhibits HIF-1a reporter, a counter-screen for HIF-2a inhibitors; 1,800 tested, 72% active; MiaPaCa-2 HIF-1a luciferase reporter, desferoxamine, overnight; shares compounds with HIF-2a inh; inhibition, % at 18.8 µM;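 active = mean inhibition of the reporter signal across four replicates at the single tested dose of 50% or more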
Each line names hits and unclear results; the compound was inactive in the other large screens (follow-up assays come after a bar, where shown).

CN1CCc2c(sc(NC(=O)c3ccc4ccccc4c3)c2C(N)=O)C1	none
Cc1ccc(C(=O)Nc2ccc(C(=O)N3CCCCC3)cc2)o1	none
COc1cccc(F)c1C(C[N+](=O)[O-])c1c(N)n(C)c(=O)n(C)c1=O (stereo unspecified)	Peg3 promoter 104, HIF-2a inh 88 | HIF-2a inh conf 79 | HIF-1a counter 106
CC1(C)CC(=O)C=C(N2CCNCC2)C1	none
CCCOc1ccc(Cn2c(=O)oc3ccc(C)cc32)cc1	none
COC(=O)c1cc(=O)n(-c2ccc(F)cc2)c(=Nc2ccc(F)cc2)s1	Peg3 promoter 93, HIF-2a inh 53 | HIF-2a inh conf 66 | HIF-1a counter 91
COc1ccc(NC(=O)c2oc3ccccc3c2C)cn1	none
Cc1cc(C(=O)COC(=O)c2ccc[nH]c2=O)c(C)n1-c1ccc(F)cc1	none
CCN(CC(=O)Nc1cccc(Br)c1)Cc1nc2ccccc2c(=O)[nH]1	HIF-2a inh 42 | HIF-2a inh conf inactive | HIF-1a counter inactive
COc1cc(OC)nc(Nc2nc(C(N)Cc3ccc(C(F)(F)F)cc3)cs2)n1 (stereo unspecified)	Peg3 promoter 115, HIF-2a inh 70 | HIF-2a inh conf inactive | HIF-1a counter 105
Cc1ccc(S(=O)(=O)N/N=C/c2ccc(OCC(=O)Nc3ccccc3Cl)cc2)cc1	none
CNc1cc(-c2ccc(OC)nc2)ncn1	none
NC(Cc1ccccc1)c1csc(NC(=O)c2cccc(OC(F)(F)F)c2)n1 (stereo unspecified)	Peg3 promoter 99, HIF-2a inh 65 | HIF-2a inh conf inactive | HIF-1a counter 106
Cc1c(C(=O)N/N=C/c2c(O)ccc3ccccc23)nnn1-c1nonc1N	none | Mdm2 MdmX conf 92
O=C(CCS(=O)(=O)c1ccccc1)Nc1nc2cc3c(cc2s1)OCCO3	none
COC(=O)c1[nH]c2ccc(Br)cc2c1NC(=O)CN1CCN(C2CCCCC2)CC1	Peg3 promoter 104, HIF-2a inh 68 | Mdm2 MdmX conf 103 | HIF-2a inh conf inactive | HIF-1a counter 104
CCOc1ccc(-n2c(-c3ccc(Br)cc3)c[n+]3c2CCCCC3)cc1	none
CCn1c(SCC(=O)Nc2nc(-c3ccc(C)cc3)cs2)nnc1-c1ccccc1	none
CCOc1cc(/C=C2\CN(CC)C/C(=C\c3ccc(O)c(OCC)c3)C2=O)ccc1O	Peg3 promoter 110, HIF-2a inh 93, CF NFkB block 87, Shn3 3UTR inh 97 | Mdm2 MdmX conf 102
O=C(Nc1cc(C(F)(F)F)cc(C(F)(F)F)c1)Nc1cnn(-c2ccc([N+](=O)[O-])cc2)c1C(F)(F)F	Peg3 promoter 96, HIF-2a inh 57, CF NFkB block 77, KKLEB cytotox -69 | Mdm2 MdmX conf 103 | HIF-2a inh conf inactive | HIF-1a counter 106
CN(C)CCCNC(=O)c1ccc(-c2nc(-c3ccc(Cl)cc3)cs2)cc1	Peg3 promoter 103.1, HIF-2a inh 88.5 | HIF-2a inh conf inactive | HIF-1a counter 106.2
COc1cc2c(cc1OC)/C(=C/C(=O)OCc1ccccc1)OC2	none (no result: Peg3 promoter, CF NFkB block, Shn3 3UTR inh, KKLEB cytotox)
Oc1cccc2ccc(Nc3ccccn3)nc12	Peg3 promoter 102, HIF-2a inh 95, CF NFkB block 60, KKLEB cytotox -67 | Mdm2 MdmX conf 103 | HIF-2a inh conf 79 | HIF-1a counter 105
Cn1cc(CN2CCC(C(=O)NC(c3ccc(F)cc3)c3ccc4ccccc4n3)CC2)c2ccccc21 (stereo unspecified)	Peg3 promoter 101, HIF-2a inh 92 | HIF-2a inh conf inactive | HIF-1a counter 106
COc1ccc(CS(=O)(=O)/C(Cl)=C(/Cl)C(=O)Nc2ccc(OC)nc2)cc1	Peg3 promoter 104, HIF-2a inh 93, CF NFkB block 88, Shn3 3UTR inh 98, KKLEB cytotox -86 | Mdm2 MdmX conf 103
O=c1cc(-c2c(F)c(F)c(F)c(F)c2F)oc2ccccc12	Peg3 promoter 84, HIF-2a inh 62 | HIF-2a inh conf inactive | HIF-1a counter 80
Cc1ccc(NC(=O)/C=C/c2ccc([N+](=O)[O-])s2)c(C)c1	Peg3 promoter 89, HIF-2a inh 79, Shn3 3UTR inh 94 | HIF-2a inh conf inactive | HIF-1a counter 100
CN(C)CCNC(=O)c1cccc(-c2cnc3c(NC=O)cc(-c4cc(F)c(F)c(F)c4)cn23)c1	HIF-2a inh 88 | HIF-2a inh conf inactive | HIF-1a counter 107
COC(=O)c1cccc(-c2noc(-c3ccccc3F)n2)c1	HIF-2a inh 52 | HIF-2a inh conf 65 | HIF-1a counter inactive
Nc1nc2ccc(S(=O)(=O)c3ccc4nc(N)sc4c3)cc2s1	HIF-2a inh 47.7 | HIF-2a inh conf 40.6 | HIF-1a counter inactive
O=C(Nc1ccc(N2CCN(C(=O)c3ccccc3)CC2)cc1)c1ccc([N+](=O)[O-])o1	Peg3 promoter 103, HIF-2a inh 90, CF NFkB block 84, KKLEB cytotox -72 | HIF-2a inh conf 88 | HIF-1a counter 105
CC(=O)Nc1ccc(NC(=O)c2oc3cc(C)c(C)cc3c2C)cc1	HIF-2a inh 52 | HIF-2a inh conf 74 | HIF-1a counter inactive
CCn1c2ccccc2c2cc(NC(=O)CSc3nnc(-c4ccc(OC)cc4)n3N)ccc21	HIF-2a inh 41 | HIF-2a inh conf inactive | HIF-1a counter inactive
COc1ccc(NC(C)=O)cc1S(=O)(=O)Nc1ccc(C(=O)N2CCCC2)cc1	none (no result: Shn3 3UTR inh)
CC1=CC(C)(C)Nc2ccc(OC(=O)CN3C(=O)CCC3=O)cc21	HIF-2a inh 74.2 | HIF-2a inh conf 88.3 | HIF-1a counter 89.6
O=C(/C=C/c1ccccc1[N+](=O)[O-])NCCCN1CCCC1=O	none
Cc1cc(C)nc(Nc2ccccc2F)n1	none
Cc1cnc(C(=O)OCC(=O)N(C(C)C)C(C)C)cn1	none
Cc1ccc(C)c(Nc2nc3ccc(C)cc3n3cnnc23)c1	none
COc1cc(C=CC(=O)c2ccccc2)cc(OC)c1OC	Peg3 promoter 98, HIF-2a inh 37 | HIF-2a inh conf inactive | HIF-1a counter 95
O=S(=O)(O)c1cccc2c(N=Nc3ccc(O)c4ncccc34)cccc12	none
O=C1Nc2ccc(Br)cc2/C1=C/C(=O)c1ccc2c(c1)OCO2	Peg3 promoter 53, HIF-2a inh 45, Shn3 3UTR inh 97 | HIF-2a inh conf inactive | HIF-1a counter 95
O=C(O)C1CCCCN1C(=O)c1ccc(S(=O)(=O)N2CCCCCC2)cc1 (stereo unspecified)	none
Cc1sc2ncnc(N3CCC(C(=O)Nc4ccc(Br)cc4Br)CC3)c2c1C	none
CSCCNC(=O)c1ccc2nc(C3CCCCC3)oc2c1	none
CN1C=CC(=CC=C2C=CC(=O)C=C2)C=C1	none
Cn1cncc1C#Cc1c(C=O)n(C)c2ccccc12	none
